The values below come from PubChem BioAssay (NCI).

Structures are written as SMILES. The panel holds about 83,000 compounds, 20% with a hit somewhere; the sample as a whole holds those more often.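 Interpretation: 100, growth as untreated; towards 0, rising growth inhibition; 0, no net growth; 0 to -100, cell death. Compounds scoring below 10 were considered active.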 A number with no mark means an inactive call. Activity calls are given as the source filed them.

Common to all, as to test: NCI-60 one-dose screen, 48 h (100 = growth as untreated, 0 = no growth, -100 = all killed)
What all share (conditions): 10 µM

In test [1] the test system is NCI-H23 lung.
Test [2] has as its system NCI-H226 lung.
Test [3] concerns NCI-H322M lung.
Test [4] has as its system HOP-62 NSCLC.
In test [5] the test system is NCI-H460 lung.
For test [6], the system named is HOP-92 NSCLC.
In test [7] the test system is NCI-H522 lung.
Test [8] relates to A549/ATCC NSCLC.
Test [9] relates to 786-0 renal.
The test system of test [10] is COLO 205 colon.

As to `COc1cc(C2c3cc4c(cc3C(O)C(CO)C2CO)OCO4)cc(OC)c1OC` (stereo not given), the growth was 43.2% in test [1]; 40.4% in test [2]; -0.279% (active) in [3]; 40.7% in [4]; 4.74% (active) in test [5]; 65.4% in test [6]. Also, the growth in [7] is 3.32% (active); in test [8], 47.4%; in test [9], 39.1%; in [10], -3.75% (active).

For the compound `CNC(=S)Sc1ccc([N+](=O)[O-])cc1[N+](=O)[O-]`, the growth in test [1] was 83.5%; in test [2], 78.9%; in test [3] it was 99.1%; in test [4] it was 83%; in test [5], 102%; in [6], 23.6%. Moreover, the growth is -57.7% (active) in test [7], 80.8% in test [8], 93.9% in test [9] and -35.1% (active) in test [10].

Regarding `CCOC(=O)[C@@H]1[C@H](c2ccccc2)[C@H]([N+](=O)[O-])[C@H](c2cn(-c3ccccc3)nc2C)N1Cc1ccccc1`, the growth in test [1] was 88.6%; in test [2] it was 66.6%; in [3], 104%; in test [4], 64.2%; in [5], 41.9%; in test [6], 69.8%. The growth was 80.6% in [7], 66.2% in test [8], 74.5% in test [9] and 64.7% in [10].

Regarding `COc1ccc(-c2n/c(=C\c3c(O)[nH]c4ccccc34)cc3c2=Nc2ccccc2-3)cc1`, the growth in [1] was 33.8%; in [2], 59.7%; in [3], 96%; in [4] it was 86.2%; in test [5] it was 9.63% (active); in [6], 42.1%. Besides, the growth in [7] was 63.1%; in test [8] it was 37.4%; in [9] it was -31.3% (active); in test [10], 35.9%.

Regarding `FC(F)(F)c1ccc(-c2nc(-c3nc4cc(Cl)c(Cl)cc4[nH]3)c3ccccn23)cc1`, the growth in [1] is 75.1%; in test [2] it was 55.2%; in test [3], 61.2%; in test [4], 64%; in test [5] it was 60.4%; in [6] it was 37.9%. In addition, the growth is 74.8% in test [7], 62% in test [8], 56.3% in test [9] and 87.1% in [10].

Turning to `N=C(N)c1ccc(-c2ccc(-c3ccccc3)s2)s1`, the growth in test [1] is 54.6%; in test [2], -19.8% (active); in test [3], -86.2% (active); in [4] it was -83.9% (active); in [5], -70% (active); in [6], -37.8% (active). Also, the growth was -69.4% (active) in test [7], -60.8% (active) in [8], -36.7% (active) in test [9] and -96.3% (active) in [10].

In the case of `CS(=O)(=O)Nc1ccc(Nc2c3ccccc3nc3cc(Cl)ccc23)cc1`, the growth is 42.7% in test [1]; -4.26% (active) in [2]; 50.6% in [3]; 25% in test [4]; 8.44% (active) in test [5]; -10.7% (active) in [6]. Also, the growth in test [7] was 16.2%; in [8], 9.01% (active); in test [9] it was 19.6%; in [10] it was 43.1%.

Consider `COc1ccc(C2C=C(c3ccc(Cl)c(Cl)c3)N=C3SC(C)=CN32)cc1OC` (stereo not given), for which the growth in test [1] is 64%; in test [2] it was 79.7%; in test [3] it was 71.7%; in [4] it was 82.3%; in [5], 70.2%; in [6] it was 47.2%. The growth in test [7] is 57.9%; in [8] it was 58.6%; in [9], 78.8%; in test [10] it was 72.1%.
